These results are taken from PubChem BioAssay AID588674 (Broad Institute, 2011).

Hit rate of the full screen: of about 360,000 compounds, about 1,800 (0.5%) were called active.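 How the source made its calls: active means mean inhibition of at least 75% with every replicate also reaching 75%; inconclusive means mean inhibition at least 75% but some replicate below; inactive means mean inhibition below 75%.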 Only a selection was taken, and actives are over-represented in it overall.

This experiment is described as follows: Shn3 3'UTR reporter decrease in osteoblasts – cell-based, Clone20 osteoblasts, firefly luciferase, set 2, Schnurri-3 inhibitor project, primary screen (AID 588674).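 Further: 0% = median of neutral control wells and 100% = pilot-screen positive control compound.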 Conditions: Clone20 osteoblast Shn3 3'UTR firefly luciferase, 24 h; at 12.5 µM; active compounds read high.
Broadly, the inhibition is the change of the read-out against control, counted positive when it falls. For `O=c1c2ccccc2ncn1/N=C/c1ccccc1`, the inhibition was -28% (inactive).

Turning to `Cc1ccc(-c2nn(-c3ccc(F)cc3)cc2C(=O)NCC(c2cccs2)N2CCOCC2)cc1` (stereo unspecified), the inhibition is 13.6% (inactive).

Take `COc1cc(C(=O)OCCCN2CCOCC2)cc(OC)c1OC`: the inhibition was 8.18% (inactive).

As for `O=S(=O)(Nc1ccc(Oc2ncccn2)c(Cl)c1)c1ccc(F)cc1`, the inhibition was -28.6% (inactive).

On to `NC(c1ccccc1)c1csc(NC(=O)Nc2cccc(C(F)(F)F)c2)n1` (stereo unspecified), for which the inhibition was 23% (inactive).

`CC1(C)CC(=O)C=C(c2cccc3c2Oc2ccccc2S3)C1`: the inhibition was 22.5% (inactive).

As to `OCCCNc1nccc(-c2cc(Nc3cccc(Cl)c3)ncn2)n1`, the inhibition was 96.3% (active).

As to `Nc1nonc1-n1nnc(C(=O)N/N=C/c2cc(Br)ccc2O)c1CSC1=NCCS1`, the inhibition was 94% (active).

In the case of `Cc1ccc(S(=O)(=O)/N=C(/NC(=S)Nc2c(C)n(C)n(-c3ccccc3)c2=O)c2ccccc2)cc1`, the inhibition was -6.62% (inactive).

Regarding `NC(c1csc(NC(=O)Nc2cccc(C(F)(F)F)c2)n1)C1CCCCC1` (stereo unspecified), the inhibition is 92% (active).

As to `COc1ccc(C(C)(O)c2nc(-c3ccc(C)c(C)c3)cs2)cc1` (stereo unspecified), the inhibition is 8.01% (inactive).

For the molecule `O=c1c2ccccc2nc2n1C(CSCc1ccccc1)CS2` (stereo unspecified), the inhibition is 76.2% (inactive).

Consider `O=C(CSC1=NS(=O)(=O)c2cc(F)ccc2N1)Nc1ccccc1F`, for which the inhibition is -17.3% (inactive).

In the case of `N#Cc1c(NC(=O)c2ccc(N3CCOCC3)c([N+](=O)[O-])c2)sc2c1CCCC2`, the inhibition was 12% (inactive).

With `CN(C)S(=O)(=O)c1cccc(NC(=O)COC(=O)C2(c3ccccc3F)CCCC2)c1`, the inhibition is 12.1% (inactive).

Regarding `COC(=O)C1CCN(C(=O)NC2CC(=O)N(c3ccc4c(c3)OCCO4)C2)CC1` (stereo unspecified), the inhibition was -6.55% (inactive).

For the molecule `CCCCN1CC(N2CCN(Cc3cccc(C)c3)CC2)CS1(=O)=O` (stereo unspecified), the inhibition is 4.01% (inactive).

Take `CN(C)S(=O)(=O)c1ccc(C(=O)NCC(C)(C)N2CCOCC2)cc1`: the inhibition was 23% (inactive).

For `CC1CN(c2nc(-c3ccccc3)nnc2-c2ccccc2)CC(C)O1` (stereo unspecified), the inhibition is 21% (inactive).

As for `CS/C(=C\C(=O)c1ccco1)Nc1ccccc1Cl`, the inhibition is -15.1% (inactive).

For the molecule `O=C(CSc1nnnn1-c1ccc2c(c1)CCC2)Nc1ccc2c(c1)OCCO2`, the inhibition is 0.48% (inactive).

For `COc1ccc(CCNc2cc(N3CCN(C(=O)c4ccccc4OC)CC3)ccc2[N+](=O)[O-])cc1OC`, the inhibition is 88.7% (active).

On to `O=C(CSc1nc2ccccc2c(=O)n1CCCO)N1CCc2ccccc21`, for which the inhibition was 3.09% (inactive).

Turning to `COc1cccc(/C=N/Nc2cc(C)nc(-c3ccccc3O)n2)c1O`, the inhibition is 86.9% (active).

In the case of `Cc1cccc(-n2ncc(Cl)c(Cl)c2=O)c1`, the inhibition is 94.3% (active).

On to `COc1cc(/C=N/Nc2ccc(C)cc2)cc(Br)c1O`, for which the inhibition is 5.6% (inactive).

As to `CC1=C(C(=O)N2CCOCC2)CC(CC(=O)NCc2ccco2)C(=O)N1Cc1ccc(F)cc1` (stereo unspecified), the inhibition is -16.3% (inactive).

`CC(=O)c1ccccc1NC(=O)CC1(CC(=O)O)CCCCC1`: the inhibition was -24.1% (inactive).

Take `C[C@H]([C@@H](O)[C@@H](O)[C@@H](C)C(C)(C)C)[C@H]1CC[C@H]2C3CC[C@H]4C[C@H](OS(=O)(=O)O)[C@@H](OS(=O)(=O)O)C[C@]4(C)[C@H]3CC[C@]12C` (stereo partly specified): the inhibition was -9.66% (inactive).

With `CN1OC[C@@H]2CN(C(=O)c3cccc4ccccc34)[C@H](c3ccc(N4CCCCC4)cc3)C[C@@H]21`, the inhibition is -9.07% (inactive).

`Cc1ccccc1N1CCN(CCCN2C(=O)C3CCCCN3C2=O)CC1` (stereo unspecified): the inhibition is 2.03% (inactive).

Consider `O=C1c2ccccc2[C@@H]2C[C@@H](O)[C@H](Nc3ccccc3Cl)CCN12`, for which the inhibition is 55.5% (inactive).

For the molecule `Cc1ccc(/C=N/NC(=O)C2=NNC(c3ccccc3)(c3ccccc3)C2)c(O)c1`, the inhibition was 88.2% (active).

On to `Cn1c(SCC(=O)N2CCOCC2)nnc1-c1ccc2ncccc2c1`, for which the inhibition is -2.77% (inactive).

With `O=C(CCl)Nc1cccc(CP(=O)(c2ccccc2)c2ccccc2)c1`, the inhibition is -0.336% (inactive).

Regarding `Cc1ccc(CS(=O)(=O)c2ncc(Cl)c(C(=O)Nc3nnc(C)s3)n2)cc1`, the inhibition was 98.8% (active).

Turning to `CNc1nc(SC)nc(N(C#N)CC(=O)OC)n1`, the inhibition was -9.64% (inactive).

Consider `O=C(C=CC(=O)Nc1ccc(F)cc1F)Nc1ccc(F)cc1F`, for which the inhibition was 12.7% (inactive).

Take `C=CCC(CC=C)(C(N)=O)c1ccccc1`: the inhibition is 1.2% (inactive).

Turning to `Cc1cc(C)nc(N/N=C/c2c(CO)cnc(C)c2O)n1`, the inhibition was 39% (inactive).

In the case of `Cc1cccc(NC(=O)CCN2CC(C)CC(C)C2)c1` (stereo unspecified), the inhibition is 15.6% (inactive).

Regarding `CCn1c(/C=C/c2ccc([N+](=O)[O-])o2)nc2ccccc2c1=O`, the inhibition is 97.2% (active).

On to `Cn1c(=O)c2c(ncn2CC(COCc2ccccc2Cl)OCc2ccccc2Cl)n(C)c1=O` (stereo unspecified), for which the inhibition is 13% (inactive).

Consider `CN(CCO)S(=O)(=O)c1ccc2c(c1)C(=O)c1cc(S(=O)(=O)N(C)CCO)ccc1-2`, for which the inhibition is 16.6% (inactive).

As to `Cc1ncoc1C(=O)NCCC(c1ccccc1)c1ccccc1`, the inhibition was 17.9% (inactive).

On to `Cc1ccc(NC(=O)c2sccc2C)cc1[N+](=O)[O-]`, for which the inhibition was -83.1% (inactive).

Consider `COc1ccc(Cc2nnc(SC)[nH]c2=O)cc1`, for which the inhibition is -14% (inactive).

As for `Cn1c2ccc(F)cc2c2nnc(NN)nc21`, the inhibition was -1.82% (inactive).

Take `CNS(=O)(=O)c1cccc(C(=O)OCCCC(=O)c2ccccc2)c1`: the inhibition is 41.8% (inactive).

Take `C[C@H](NC(=O)CC[C@H]1O[C@@H](n2ccc(=O)[nH]c2=O)[C@H](O)[C@@H]1O)c1cccc2ccccc12`: the inhibition is -13% (inactive).

As for `COc1ccccc1N1CCN(C(=O)C2Cc3ccccc3CN2C(=O)c2ccco2)CC1` (stereo unspecified), the inhibition was -11.8% (inactive).

For `COc1cc2c(cc1OC)C(=O)NCC(C)(C)O2`, the inhibition was 9.62% (inactive).

As to `COC(=O)c1c(NC(=O)c2ccc(S(=O)(=O)N3CCOCC3)cc2)sc2c1CCN(C(C)C)C2`, the inhibition is -14% (inactive).

Regarding `O=C(OCCN1C(=O)c2ccccc2C1=O)[C@@H]1CC(O)CN1S(=O)(=O)c1ccccc1[N+](=O)[O-]` (stereo partly specified), the inhibition was -5.63% (inactive).

In the case of `COc1ccc(C(O)c2nc(-c3ccc4c(c3)OCO4)cs2)cc1` (stereo unspecified), the inhibition was -17.7% (inactive).

As to `Cn1nccc1C(=O)NC1CCCc2c1cnn2-c1ccccc1F` (stereo unspecified), the inhibition is 90.2% (active).

Turning to `Cc1ccc2nc(-c3ccc(Br)cc3)cn2c1`, the inhibition is 23.5% (inactive).

With `O=c1cc(CN2CCCCCCC2)c2c(ccc3ccccc32)o1`, the inhibition is 21.3% (inactive).

For `COc1ccc(CCNC(=O)C(=O)NCC2CCNCC2)cc1OC`, the inhibition is -3.81% (inactive).

Consider `CC(CN1CCCCC1)OC(=O)c1ccccc1Cl` (stereo unspecified), for which the inhibition was -3.13% (inactive).

With `Cc1cc(=O)c2ccc(NC(=O)c3ccccc3)cc2[nH]1`, the inhibition was -6.37% (inactive).

Consider `CCc1nnc(NC(=O)CCN(c2ccc(C)cc2)S(=O)(=O)c2ccccc2)s1`, for which the inhibition was -20.5% (inactive).

As for `COc1ccc(C(C#N)=C2C=CC(=NO)c3ccccc32)cc1`, the inhibition is 18.4% (inactive).

For the molecule `CSc1ccccc1NC(=O)c1ccc2c(c1)CCN2S(C)(=O)=O`, the inhibition is -16.4% (inactive).

Regarding `Cc1cccc(NC(=O)Cn2cc(C(=O)c3ccco3)c3ccccc32)c1`, the inhibition is 76.4% (inactive).

As to `C[C@H](C(=O)CC(=O)OC(C)(C)C)[C@H](O)c1ccc(C(F)(F)F)cc1`, the inhibition was -13.2% (inactive).

With `CSc1nnc(NC(=O)c2nc(S(=O)(=O)Cc3ccc(C)cc3)ncc2Cl)s1`, the inhibition is 97% (active).

Regarding `CC(=O)N1CCOc2ccc(S(=O)(=O)N3CCN(c4cccc(C(F)(F)F)c4)CC3)cc21`, the inhibition was 40.6% (inactive).

On to `Cc1cc(-c2n[nH]c(=S)n2/N=C/C(Br)=C/c2ccccc2)n[nH]1`, for which the inhibition is 90.7% (active).

For the molecule `COc1cc(F)ccc1-c1cc(C(=O)NCC2CCCCC2)[nH]n1`, the inhibition is -10.1% (inactive).

Regarding `Cn1cc(CN2CCCC(CO)C2)c(-c2ccc(Oc3ccccc3)cc2)n1` (stereo unspecified), the inhibition is 6.06% (inactive).

Turning to `O=C(CN1CCN(C(=O)C2CCCO2)CC1)Nc1c(Cl)cccc1Cl` (stereo unspecified), the inhibition is 1.7% (inactive).

`COC(c1ccccc1)(c1ccccc1)C(Oc1nc(C)cc(C)n1)C(=O)O` (stereo unspecified): the inhibition was 5.7% (inactive).

As to `Cc1cc2cc3n(c2nn1)N=C(Cl)CC3`, the inhibition was 15.8% (inactive).

`O=C(Nc1ccc(Cl)c(C(F)(F)F)c1)C1Cc2c(-c3ccccc3Oc3ccccc3)ccnc2O1` (stereo unspecified): the inhibition was 17.7% (inactive).

As to `O=C(OC12CC3CC(CC(C3)C1)C2)c1ccc(NCc2cc(O)ccc2O)cc1`, the inhibition is 98.1% (active).

For the molecule `COCCn1c(SC(C)C(=O)NC2CC2)nnc1-c1cccc(C)c1` (stereo unspecified), the inhibition is 1.3% (inactive).

For `Cc1ccc(-c2cn3cc(C)ccc3n2)cc1`, the inhibition is 89% (active).

Consider `COc1ccc(-c2ccc(C(=O)NCCN3CCOCC3)c3occc23)c(C)c1`, for which the inhibition is 12.3% (inactive).

`COC(=O)c1sccc1-n1cccc1C(=O)C(=O)N1CCCCC1`: the inhibition is 2.95% (inactive).

Turning to `CCOC(=O)c1c(C)[nH]c2c1-c1ccccc1C(=O)C2=O`, the inhibition is 95.4% (active).

As for `Cc1ccc(C)c(S(=O)(=O)N2CCN(CC(=O)Nc3ccc([N+](=O)[O-])cc3)CC2)c1`, the inhibition was 5.73% (inactive).

On to `COc1ccc(CN2CCCC(CNC(=O)c3ccc(F)cc3)C2)cc1OC` (stereo unspecified), for which the inhibition was 3.62% (inactive).

Regarding `O=C(CCS(=O)(=O)c1ccccc1)Nc1nc2c(s1)CCCC2`, the inhibition is 84.1% (active).

Consider `Cc1ccccc1NC(=O)Cc1nc(COC(=O)C(C)(C)Oc2ccc(Cl)cc2)cs1`, for which the inhibition was -2.77% (inactive).

Regarding `Cc1ccc(S(=O)(=O)CCC(=O)Nc2nnc(CC(C)C)s2)cc1`, the inhibition was -5.29% (inactive).
